The results in this text go back to PubChem BioAssay (NCI).

Compounds without any hit were thinned out: in the full panel of roughly 83,000, 20% have a hit.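 Cell lines were cultured in 96-well plates, exposed to a single compound concentration, and assessed for percent growth 48 hours later.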 Values without a mark were called inactive. Calls of active or inactive are those of the source. How the source made its calls: active means growth percent below 10; inactive means the rest.

Test systems include SR leukemia; RPMI-8226 leukemia; OVCAR-8 ovarian; OVCAR-5 ovarian; OVCAR-4 ovarian; SK-OV-3 ovarian; IGROV1 ovarian; OVCAR-3 ovarian; NCI/ADR-RES ovarian; T-47D breast; BT-549 breast; MDA-MB-435 melanoma; SW-620 colon; MCF7 breast; HCT-116 colon; HCC-2998 colon; KM12 colon; HS 578T breast.
What all share (experiment): NCI-60 one-dose screen, 48 h (100 = growth as untreated, 0 = no growth, -100 = all killed)
Common to all, as to conditions: 10 µM unless noted

`CC(=O)N(N=O)c1ccc([N+](=O)[O-])cc1Cl`: the growth in the assay on SR leukemia is 63.1%; in the assay on RPMI-8226 leukemia, 17.2%; in the assay with OVCAR-8 ovarian, 66.1%; with OVCAR-5 ovarian, 88.5%; in the assay with OVCAR-4 ovarian, 55.5%; in the assay with SK-OV-3 ovarian, 66.9%. Besides, the growth is 67.7% with IGROV1 ovarian; 44.5% in the assay with OVCAR-3 ovarian; 64.5% in the assay with NCI/ADR-RES ovarian; 29.2% with T-47D breast; 71.7% in the assay with BT-549 breast; 66.7% with MDA-MB-435 melanoma. Further, the growth with SW-620 colon is 71.6%; with MCF7 breast it was 52.2%; in the assay on HCT-116 colon, 44.9%; in the assay on HCC-2998 colon, 76.6%; with KM12 colon, 69%.

Take `COC(=O)c1ccc2[nH]c(O)c(C(=Nc3ccc(N(C)C(=O)CN4CCN(C)CC4)cc3)c3ccc(C)cc3)c2c1`: the growth in the assay with SR leukemia was -28.2% (active); in the assay with RPMI-8226 leukemia, -32.2% (active); with OVCAR-8 ovarian, -17.8% (active); with OVCAR-5 ovarian, 29.7%; in the assay on OVCAR-4 ovarian, -64.3% (active); in the assay with SK-OV-3 ovarian it was -12.2% (active). Further, the growth with IGROV1 ovarian is 1.53% (active); in the assay on OVCAR-3 ovarian it was -60.2% (active); in the assay on HS 578T breast, -2.52% (active); in the assay on NCI/ADR-RES ovarian it was 70.7%; in the assay on MDA-MB-435 melanoma it was 10.3%; in the assay with SW-620 colon it was -26.5% (active). The growth in the assay with MCF7 breast is -67.8% (active); with HCT-116 colon, -66.1% (active); in the assay with HCC-2998 colon, 9.34% (active); in the assay on KM12 colon, -17.3% (active).

Turning to `N#Cc1ccc(OCc2nc(N)nc(N)c2-c2ccc(Cl)c(Cl)c2)cc1`, the growth in the assay with SR leukemia was 26%; with RPMI-8226 leukemia, 67.7%; in the assay with OVCAR-8 ovarian, 19.5%; in the assay with OVCAR-5 ovarian, 36.9%; in the assay on OVCAR-4 ovarian, 98.6%; in the assay with SK-OV-3 ovarian, 38.5%. Also, the growth in the assay on IGROV1 ovarian is 24.3%; with OVCAR-3 ovarian, 45.8%; in the assay on NCI/ADR-RES ovarian, 38.9%; in the assay with T-47D breast it was 82.2%; in the assay on BT-549 breast, 34.2%; in the assay on MDA-MB-435 melanoma, 15.9%. The growth in the assay with SW-620 colon was 21.8%; with MCF7 breast, 15.2%; in the assay with HCT-116 colon, 11.9%; with HCC-2998 colon it was 40.4%; in the assay with KM12 colon it was 43.2%.

For `CCC(C)C1NC(=O)C(CC(C)C)NC(=O)C(C)NC(=O)C(C(C)C)NC(=O)C(CCCCN)NC(=O)C(CC(C)C)NC(=O)C(C(C)C)NC(=O)[C@H](C)NC(=O)C(C(C)CC)NC(=O)C(CCCN=C(N)N)NC(=O)C(CCCCN)NC(=O)C(CCCN=C(N)N)NC(=O)C(CCCCN)NC(=O)C([C@H](C)CC)NC(=O)C(CCCCN)NC1=O` (some centres not stated), the growth is 2.37% (active) in the assay with SR leukemia; -35.5% (active) in the assay on RPMI-8226 leukemia; 11.7% in the assay with OVCAR-8 ovarian; 52.6% in the assay on OVCAR-5 ovarian; 18.4% in the assay on OVCAR-4 ovarian; 10.4% with SK-OV-3 ovarian. In addition, the growth is 12.4% with IGROV1 ovarian; 8.18% (active) in the assay on OVCAR-3 ovarian; 38.9% in the assay on HS 578T breast; 29.3% with NCI/ADR-RES ovarian; 14.4% in the assay on BT-549 breast; 11.2% with MDA-MB-435 melanoma. Besides, the growth was 19.6% with SW-620 colon; 20.5% in the assay on MCF7 breast; 3.67% (active) in the assay on HCT-116 colon; 16.7% with HCC-2998 colon; -6.4% (active) in the assay on KM12 colon.

Regarding `CC(=O)O.[In]`, the growth in the assay on SR leukemia is 93.4%; in the assay with RPMI-8226 leukemia, 102%; in the assay on OVCAR-8 ovarian, 102%; in the assay with OVCAR-5 ovarian, 105%; in the assay with OVCAR-4 ovarian, 114%; with SK-OV-3 ovarian, 103%. The growth in the assay on IGROV1 ovarian is 106%; in the assay on OVCAR-3 ovarian, 116%; in the assay on NCI/ADR-RES ovarian it was 107%; in the assay on T-47D breast, 103%; in the assay on BT-549 breast, 105%; in the assay on MDA-MB-435 melanoma, 102%. Besides, the growth in the assay with SW-620 colon was 106%; in the assay with MCF7 breast, 108%; in the assay on HCT-116 colon it was 106%; with HCC-2998 colon, 108%; in the assay on KM12 colon, 104%.

With `Oc1ccc(Br)cc1/C=N/NC(=S)NC12CC3CC(CC(C3)C1)C2`, the growth in the assay with SR leukemia was -7.5% (active); in the assay with RPMI-8226 leukemia, -21.3% (active); in the assay with OVCAR-8 ovarian, -31.3% (active); in the assay on OVCAR-5 ovarian, 46.9%; in the assay with OVCAR-4 ovarian, 36.9%; with SK-OV-3 ovarian, 39.7%. The growth in the assay with IGROV1 ovarian was 5.57% (active); with OVCAR-3 ovarian it was -26.5% (active); in the assay with NCI/ADR-RES ovarian, -3.63% (active); in the assay on T-47D breast, -4.11% (active); in the assay with BT-549 breast, 64.3%; in the assay on MDA-MB-435 melanoma it was 18.6%. Moreover, the growth with SW-620 colon is -24.8% (active); in the assay with MCF7 breast, -17.4% (active); in the assay on HCT-116 colon, 8.08% (active); in the assay with HCC-2998 colon, -8.19% (active); with KM12 colon, -24.6% (active).

With `O=C(O)COc1ccc([N+](=O)[O-])cc1Cl`, the growth was 97.6% in the assay on SR leukemia; 94.2% in the assay with RPMI-8226 leukemia; 110% in the assay on OVCAR-8 ovarian; 102% in the assay on OVCAR-5 ovarian; 106% with OVCAR-4 ovarian; 98.7% in the assay with SK-OV-3 ovarian. Besides, the growth is 100% in the assay on IGROV1 ovarian; 123% with OVCAR-3 ovarian; 107% in the assay on NCI/ADR-RES ovarian; 86.1% in the assay with T-47D breast; 107% with BT-549 breast; 107% with MDA-MB-435 melanoma. In addition, the growth with SW-620 colon is 108%; in the assay with MCF7 breast, 102%; with HCT-116 colon, 105%; with HCC-2998 colon, 113%; in the assay with KM12 colon it was 103%.

`CCN(CC)CCCC(C)Nc1c(C)cnc2cc(Cl)c(C)cc12` (configuration not stated): the growth in the assay with SR leukemia is 16.5%; in the assay on RPMI-8226 leukemia, 43.6%; in the assay on OVCAR-8 ovarian it was 96%; with OVCAR-5 ovarian it was 98.1%; with OVCAR-4 ovarian, 85.4%; in the assay with SK-OV-3 ovarian, 98.5%. The growth in the assay on IGROV1 ovarian is 96.3%; in the assay with OVCAR-3 ovarian it was 92.9%; in the assay on HS 578T breast it was 96.3%; in the assay on NCI/ADR-RES ovarian, 93.2%; in the assay with BT-549 breast, 69.2%; in the assay on MDA-MB-435 melanoma it was 89.9%. The growth in the assay on SW-620 colon was 85.9%; in the assay on MCF7 breast, 85.6%; in the assay with HCT-116 colon, 56.9%; in the assay with HCC-2998 colon, 74.5%; in the assay on KM12 colon, 81.9%.

With `O=C(/C=C/c1ccc(Cl)cc1)c1ccc(Cl)cc1`, the growth was 9.81% (active) in the assay on SR leukemia; 13.7% in the assay with RPMI-8226 leukemia; 106% with OVCAR-8 ovarian; 104% in the assay with OVCAR-5 ovarian; 106% in the assay on OVCAR-4 ovarian; 104% in the assay with SK-OV-3 ovarian. For the same compound, the growth is 88.1% in the assay on IGROV1 ovarian; 89.7% with OVCAR-3 ovarian; 99.3% in the assay on NCI/ADR-RES ovarian; 114% in the assay on T-47D breast; 101% with BT-549 breast; 80.3% with MDA-MB-435 melanoma. Besides, the growth with SW-620 colon was 88.8%; in the assay on MCF7 breast, 16.9%; with HCT-116 colon, 69.8%; in the assay with HCC-2998 colon it was 92.7%; in the assay with KM12 colon, 83.3%.
